Read-out in experiment [1]: Macrophage colony-stimulating factor (MCSF), CSF1 (gene 1435)
Briefly: BSK_CASM3C_MCSF: BioMAP Diversity Plus: CASM3C Assay for Macrophage colony-stimulating factor (MCSF) Biomarker Activity (AID 2283044).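 Note: M-CSF protein amount quantified by ELISA after 24 h exposure.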 To be noted: primary human coronary artery smooth muscle cells; actives raise or lower the signal.

Read-out in experiment [2]: Low-density lipoprotein receptor (LDLR), LDLR (gene 3949)
Briefly: BSK_CASM3C_LDLR: BioMAP Diversity Plus: CASM3C Assay for Low-density lipoprotein receptor (LDLR) Biomarker Activity (AID 2283045).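 Note: LDLR protein level on the cell surface quantified by ELISA.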 The note with it: primary human coronary artery smooth muscle cells; actives raise or lower the signal.

Read-out in experiment [3]: Monocyte Chemoattractant Protein-1 (MCP1), CCL2 (gene 6347)
Briefly: BSK_CASM3C_MCP1: BioMAP Diversity Plus: CASM3C Assay for Monocyte Chemoattractant Protein-1 (MCP1) Biomarker Activity (AID 2283046).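 Note: MCP-1 level quantified by ELISA 24 h after dosing.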 The note with it: primary human coronary artery smooth muscle cells; actives raise or lower the signal.

A short description of experiment [4]: BSK_CASM3C_Proliferation: Cell Proliferation Assessment in the BioMAP Diversity Plus: CASM3C Assay (AID 2283047).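 Note: sulforhodamine B total protein stain as relative cell number at 560 nm; sub-confluent cells exposed 48 h before staining; fitted both ways against DMSO so gain or loss of cell number.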 To be noted: primary human coronary artery smooth muscle cells.
Read-out in experiment [5]: Monokine induced gamma interferon (MIG), CXCL9 (gene 4283)
Briefly: BSK_CASM3C_MIG: BioMAP Diversity Plus: CASM3C Assay for Monokine induced gamma interferon (MIG) Biomarker Activity (AID 2283048).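 Note: MIG protein level measured by ELISA.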 The note with it: primary human coronary artery smooth muscle cells; actives raise or lower the signal.

Read-out in experiment [6]: serum amyloid A (SAA), SAA1 (gene 6288)
Briefly: BSK_CASM3C_SAA: BioMAP Diversity Plus: CASM3C Assay for serum amyloid A (SAA) Biomarker Activity (AID 2283049).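 Note: SAA protein level quantified by ELISA.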 To be noted: primary human coronary artery smooth muscle cells; actives raise or lower the signal.

A short description of experiment [7]: BSK_CASM3C_SRB: Viability Assessment in the BioMAP Diversity Plus: CASM3C Assay (AID 2283050).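 Note: cells exposed to compound for 24 h.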 The note with it: primary human coronary artery smooth muscle cells.
Read-out in experiment [8]: Thrombomodulin, THBD (gene 7056)
Briefly: BSK_CASM3C_Thrombomodulin: BioMAP Diversity Plus: CASM3C Assay for Thrombomodulin Biomarker Activity (AID 2283051).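 Note: thrombomodulin protein level measured by ELISA 24 h after dosing.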 To be noted: primary human coronary artery smooth muscle cells; actives raise or lower the signal.

Read-out in experiment [9]: Tissue Factor, F3 (gene 2152)
Put plainly: BSK_CASM3C_TissueFactor: BioMAP Diversity Plus: CASM3C Assay for Tissue Factor Biomarker Activity (AID 2283052).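 Note: cell surface tissue factor protein level read by ELISA.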 To be noted: primary human coronary artery smooth muscle cells; actives raise or lower the signal.

Read-out in experiment [10]: Interferon-gamma inducible Protein 10 (IP10), CXCL10 (gene 3627)
Put plainly: BSK_hDFCGF_IP10: BioMAP Diversity Plus: hDFCGF Assay for Interferon-gamma inducible Protein 10 (IP10) Biomarker Activity (AID 2283053). The note with it: primary human foreskin fibroblasts; actives raise or lower the signal. The gist of the method:
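IP-10 levels, quantified by ELISA, are taken from human foreskin fibroblast cultures 24 h after chemical treatment, with DMSO serving as negative control and baseline for bidirectional analysis.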

Read-out in experiment [11]: Urokinase-type plasminogen activator receptor (uPAR), PLAUR (gene 5329)
Briefly: BSK_CASM3C_uPAR: BioMAP Diversity Plus: CASM3C Assay for Urokinase-type plasminogen activator receptor (uPAR) Biomarker Activity (AID 2283054).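 Note: cell-surface uPAR protein level quantified by ELISA.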 To be noted: primary human coronary artery smooth muscle cells; actives raise or lower the signal.

Read-out in experiment [12]: Vascular cell adhesion molecule 1 (VCAM1), VCAM1 (gene 7412)
Briefly: BSK_CASM3C_VCAM1: BioMAP Diversity Plus: CASM3C Assay for Vascular cell adhesion molecule 1 (VCAM1) Biomarker Activity (AID 2283055).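 Note: VCAM-1 protein level quantified by ELISA on the cells.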 The note with it: primary human coronary artery smooth muscle cells; actives raise or lower the signal.

Read-out in experiment [13]: Collagen III, COL3A1 (gene 1281)
Put plainly: BSK_hDFCGF_CollagenIII: BioMAP Diversity Plus: hDFCGF Assay for Collagen III Biomarker Activity (AID 2283056). The note with it: primary human foreskin fibroblasts; actives raise or lower the signal. In a few lines: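 Human foreskin fibroblast primary cultures sampled 24 h after dosing; Collagen III quantified by ELISA. Signal fitted bidirectionally against DMSO baseline.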

Read-out in experiment [14]: Interleukin-8 (IL8), CXCL8 (gene 3576)
Put plainly: BSK_hDFCGF_IL8: BioMAP Diversity Plus: hDFCGF Assay for Interleukin-8 (IL8) Biomarker Activity (AID 2283058). The note with it: primary human foreskin fibroblasts; actives raise or lower the signal. The gist of the method: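 Primary human foreskin fibroblasts (hDFCGF system) dosed with chemical; IL-8 measured by ELISA 24 hours later. Bidirectional curve fitting relative to DMSO baseline; cytotoxicity tracked in parallel cultures by SRB total protein staining.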

Experiment [15] can be described thus: BSK_hDFCGF_Proliferation: Cell Proliferation Assessment in the BioMAP Diversity Plus: hDFCGF Assay (AID 2283059).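 Note: curves fitted for both rise and fall of signal versus DMSO baseline.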 To be noted: primary human foreskin fibroblasts. In a few lines:
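Steps: dose primary human dermal fibroblasts (foreskin); […] fix in 10% TCA; stain with 0.1% SRB; read 560 nm; fit gain or loss of signal against DMSO.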

Read-out in experiment [16]: Macrophage colony-stimulating factor (MCSF), CSF1 (gene 1435)
Put plainly: BSK_hDFCGF_MCSF: BioMAP Diversity Plus: hDFCGF Assay for Macrophage colony-stimulating factor (MCSF) Biomarker Activity (AID 2283060). The note with it: primary human foreskin fibroblasts; actives raise or lower the signal. In a few lines: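 Human foreskin fibroblast primary cultures; M-CSF measured by ELISA 24 hours after chemical dosing. Bidirectional fitting relative to DMSO, with overt cytotoxicity tracked by parallel SRB total-protein staining (0.1% SRB, 10% TCA fixation, 560 nm).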

Experiment [17] can be described thus: BSK_hDFCGF_SRB: Viability Assessment in the BioMAP Diversity Plus: hDFCGF Assay (AID 2283061).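 Note: cells exposed to compound for 24 h before the read.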 The note with it: primary human foreskin fibroblasts. The gist of the method:
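Human foreskin fibroblasts in 96-well plates were treated 24 h. Total protein was measured by 0.1% SRB staining after 10% TCA fixation, read at 560 nm. Data were fitted bidirectionally against DMSO.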

Read-out in experiment [18]: Monokine induced gamma interferon (MIG), CXCL9 (gene 4283)
Briefly: BSK_hDFCGF_MIG: BioMAP Diversity Plus: hDFCGF Assay for Monokine induced gamma interferon (MIG) Biomarker Activity (AID 2283063). To be noted: primary human foreskin fibroblasts; actives raise or lower the signal. In a few lines: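 MIG/CXCL9 measured by ELISA 24 h after dosing primary human skin fibroblasts. Activity fitted in both directions against DMSO controls. Cytotoxicity was checked in parallel cultures by SRB staining read at 560 nm.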

Read-out in experiment [19]: Matrix Metallopeptidase 1 (MMP1), MMP1 (gene 4312)
Put plainly: BSK_hDFCGF_MMP1: BioMAP Diversity Plus: hDFCGF Assay for Matrix Metallopeptidase 1 (MMP1) Biomarker Activity (AID 2283064). The note with it: primary human foreskin fibroblasts; actives raise or lower the signal. The gist of the method: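 Primary human foreskin fibroblasts in the hDFCGF system were dosed with test chemical, and MMP1 was measured by ELISA 24 h later. Values come from bidirectional curve fitting against the DMSO baseline.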

Read-out in experiment [20]: Vascular cell adhesion molecule 1 (VCAM1), VCAM1 (gene 7412)
Briefly: BSK_hDFCGF_VCAM1: BioMAP Diversity Plus: hDFCGF Assay for Vascular cell adhesion molecule 1 (VCAM1) Biomarker Activity (AID 2283065).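 For AC50: VCAM-1 protein level quantified by ELISA after 24 h chemical exposure.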 To be noted: primary human foreskin fibroblasts; actives raise or lower the signal. In a few lines: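 Human foreskin fibroblast primary cells dosed with chemical, VCAM-1 measured by ELISA at 24 h. Bidirectional curve fitting relative to DMSO as negative control/baseline.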

The source holds several records for some structures; these can differ, active in one and inactive in another. Calls of active or inactive are those of the source. Rule for the calls: active = hit-call score of the fitted dose curve at least 0.9, where 1 is the maximum; inactive = score below 0.9.

Take `CCCCC(CC)COC(=O)c1ccccc1O` (configuration not stated): the outcome in experiment [1], in experiment [2], in experiment [3], in experiment [4], in experiment [5] and in experiment [6] was inactive. Moreover, the result in [7], in experiment [8], in [9], in [11], in [12] and in experiment [14] was inactive. Besides, the half-maximal activity concentration (AC50) in [10] was 16.4 µM (active); in experiment [13], 6.81 µM (active); in [15] it was 7 µM (active); in experiment [16] it was 13.2 µM (active); in experiment [17], 14.4 µM (active); in experiment [18], 15 µM (active). The half-maximal activity concentration (AC50) is 17.8 µM (active) in [19] and 14.6 µM (active) in experiment [20].
As to `c1ccc2c(c1)ccc1cc3c(ccc4ccccc43)cc12`, the outcome in experiment [1], in experiment [2], in [3], in [4], in [5] and in experiment [6] was inactive. The outcome in experiment [7], in experiment [8], in [9], in [10], in [11] and in [12] was inactive. The result in experiment [13], in experiment [14], in experiment [15], in experiment [16], in [17] and in experiment [18] was inactive. Moreover, the result in experiment [19] and in experiment [20] was inactive. Also, the AC50 in experiment [8] is 0.0962 µM (active); in experiment [20], 0.0192 µM (active).
Regarding `C=CC(=O)OCC(Br)CBr` (configuration not stated), the half-maximal activity concentration (AC50) is 20 µM (active) in experiment [1]; 36 µM (active) in experiment [2]; 27.1 µM (active) in experiment [3]; 28.5 µM (active) in [4]; 28 µM (active) in [5]; 28.4 µM (active) in experiment [7]. For the same molecule, the AC50 was 32.8 µM (active) in experiment [8]; 29.1 µM (active) in [9]; 5.47 µM (active) in [10]; 28.9 µM (active) in [11]; 11.4 µM (active) in [12]; 5.82 µM (active) in experiment [13]. Moreover, the AC50 in [14] is 20 µM (active); in experiment [15] it was 5.47 µM (active); in experiment [16] it was 5.95 µM (active); in [17], 9.67 µM (active); in experiment [18], 6.57 µM (active); in [19] it was 11.8 µM (active). For the same molecule, the AC50 in [20] is 1.65 µM (active). The outcome in experiment [6] was inactive.
For the molecule `O=C(Cl)c1cc(C(=O)Cl)cc(C(=O)Cl)c1`, the half-maximal activity concentration (AC50) in experiment [1] is 14.5 µM (active); in experiment [2], 12.3 µM (active); in experiment [3], 32 µM (active); in experiment [4], 7.85 µM (active); in experiment [5], 29.2 µM (active); in experiment [6] it was 20 µM (active). Moreover, the concentration at half-maximal activity (AC50) is 15 µM (active) in [7]; 36.3 µM (active) in experiment [8]; 20 µM (active) in experiment [9]; 31 µM (active) in experiment [10]; 26 µM (active) in experiment [11]; 17.8 µM (active) in [12]. For the same molecule, the AC50 was 21.4 µM (active) in [13]; 3.77 µM (active) in experiment [15]; 13.6 µM (active) in experiment [16]; 26.4 µM (active) in experiment [17]; 16.1 µM (active) in [18]; 31.9 µM (active) in [19]. For the same molecule, in [20], the AC50 is 15.2 µM (active). Besides, in [14], the outcome was inactive.

Source of the values: PubChem BioAssay (EPA / NIEHS).
